# Assay results taken from PubChem BioAssay (NCATS).
# Inconclusive results are not listed. Calls of active or inactive are those of the source. Unless noted, the call rests on the fitted dose curve.
# What was measured:
# [1] = qHTS drug screen for cell cycle checkpoint inhibitors in PARPi-resistant BRCA-mutant ovarian cancer cell lines. (AID 1963452); settings: PEO1/OlaR viability, CellTiter-Glo luminescence, 96 h, stronger effect = lower value
# Procedure, shortened: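 PEO1, PEO4 and PEO1/OlaR ovarian cancer cells, 600 per well, exposed 96 h at 37C to a dilution series. Viability read by CellTiter-Glo luminescence, normalized to DMSO and empty wells; activity summarized as Z-AUC.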
# [2] = Dual reporter qHTS for agonist of Pregnane X Receptor (hPXR) against the NCATS DSHEA and TCM libraries: Fluorescence readout (AID 1920058; active means well fitted curve in the direction sought with a large enough effect; an effect the other way counts as inactive or inconclusive; further: 0% is about no effect); settings: PXR dual reporter cells; series mostly up to 40 µM
# Procedure, shortened: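 In this qHTS counter-read, reporter-bearing HepG2 cells in charcoal-stripped serum received substances for approximately 24 h before viability was assessed fluorometrically with CellTiter-Fluor.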
# [3] = target: Nuclear receptor subfamily 1 group I member 2 (Homo sapiens) (UniProt O75469); assay: Dual reporter qHTS for agonist of Pregnane X Receptor (hPXR) against the NCATS DSHEA and TCM libraries: Luminescence readout (AID 1920059; active means well fitted curve in the direction sought with a large enough effect; an effect the other way counts as inactive or inconclusive; further: 0% is about no effect); settings: hPXR dual reporter cells, luciferase luminescence agonist; series mostly up to 22 µM
# Chain of Nuclear receptor subfamily 1 group I member 2 (Homo sapiens) (O75469 whole entry, looked up): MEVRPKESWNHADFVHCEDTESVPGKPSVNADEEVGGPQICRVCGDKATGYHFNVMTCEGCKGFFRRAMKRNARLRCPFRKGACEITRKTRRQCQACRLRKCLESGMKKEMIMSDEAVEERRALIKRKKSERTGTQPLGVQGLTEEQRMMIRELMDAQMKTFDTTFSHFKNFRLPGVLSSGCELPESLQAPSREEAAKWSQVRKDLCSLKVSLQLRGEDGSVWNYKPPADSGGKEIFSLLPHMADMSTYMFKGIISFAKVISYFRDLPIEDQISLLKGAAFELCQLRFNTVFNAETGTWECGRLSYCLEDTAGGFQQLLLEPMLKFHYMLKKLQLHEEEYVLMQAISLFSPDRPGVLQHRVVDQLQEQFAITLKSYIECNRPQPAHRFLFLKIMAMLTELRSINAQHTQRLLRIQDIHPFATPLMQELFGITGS
# Procedure, shortened: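 hPXR-LucHepG2 cells in phenol red-free DMEM with 5% charcoal-stripped FBS, 2000 cells/well, attached 5 h, then exposed 24 h at 37C to compounds; rifampicin as positive agonist control (2.8 nM–92 uM). Luciferase luminescence read.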
# [4] = Dual reporter qHTS for antagonist of Pregnane X Receptor (hPXR) against the NCATS DSHEA and TCM libraries: Fluorescence Readout (AID 1920061; active means well fitted curve in the direction sought with a large enough effect; an effect the other way counts as inactive or inconclusive; further: 0% is about no effect); settings: PXR dual reporter cells, antagonist mode; series mostly up to 40 µM
# Procedure, shortened: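 In antagonist mode, 2 uM rifampicin was added to hPXR-Luc HepG2 cells alongside test substances, incubated 24 h at 37 C; luminescence gave reporter activity, and CellTiter-Fluor fluorescence (405/540 nm) gave viability.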
# [5] = measured here: PEO1 parental Z-AUC
SMILES,Z-AUC [1],"Z-AUC [1, 5]",Z-AUC ([1]; measured here: PEO4 Z-AUC),outcome [2],Potency [3],outcome [4]
Cc1ncc(NC(=O)c2ccc(CN3CCN(C)CC3)c(C(F)(F)F)c2)cc1Nc1nccc(-c2cccnc2)n1,0.889 (inactive),-0.0515,-0.0456,–,–,–
O=C(OCC1=C[C@@H](O)[C@@H]2C=CO[C@@H](O[C@@H]3O[C@H](CO)[C@@H](O)[C@H](O)[C@H]3O)[C@H]12)c1ccc(O)cc1,–,–,–,inactive,inactive,inactive
COc1ccc2[nH]c(S(=O)Cc3ncc(C)c(OC)c3C)nc2c1 (stereo not drawn),0.929 (inactive),1.11,1.24,–,–,–
N#CN1CCC[C@@H](n2nc(-c3ccc(Oc4ccc(F)cc4F)cc3)c(C(N)=O)c2N)C1,-0.296 (inactive),0.0658,0.537,–,–,–
N#Cc1ccc(C2CCCc3cncn32)cc1 (stereo not drawn),0.659 (inactive),0.67,0.567,–,–,–
CCCCOc1nc(N)c2c(n1)N(Cc1cccc(CN3CCCC3)c1)CC(=O)N2,-0.393 (inactive),-0.969,-0.664,–,–,–
O=C(O)CC1CCC(c2ccc(-c3ccc(Nc4ccc(C(F)(F)F)nc4)cn3)cc2)CC1 (stereo not drawn),-0.639 (inactive),-0.457,-0.671,–,–,–
CNc1nc(C)nc(N[C@H]2CCC[C@@H](C(=O)NCc3ccc(C#N)cc3C(F)(F)F)C2)n1,-0.0725 (inactive),0.695,1.22,–,–,–
O=C(/C=C/C=C/c1ccc2c(c1)OCO2)N1CCCCC1,1.54 (inactive),1.2,2.18,–,–,–
C=C1C[C@@]2(O)O[C@@]3(C[C@H]2C(C)C)[C@@H](C)CC[C@@H]13,-0.318 (inactive),-0.38,-0.147,–,–,–
Nc1ncnc2c1c(COc1cccc(Cl)c1)nn2C1CCOCC1,-1.18 (inactive),-0.772,-0.767,–,–,–
